# Many of the other results were omitted from the sample, so the strongest signals are more common in it than they were.
# B1: PX9937A-bvu-521-23-521 (Bacteroides vulgatus) (protein)
# chain: LDLAPEDYYGAGNFWKEASQPKAFMLGLHAQLRSYYDMFYTLGELRGGTQRVGTSSLNTSLNYADIRSQNISEDIPGISNWNGLYSPIMQVNHFIQEVENGCTFLDDATRSRYLGQAYGMRALYYFMLYRTFGGVPLITKVDILDGKPSADKFYVERATPEATMEFIKADINKSENYFGNNTSFDAYDWSRYATLMLKAEIYMWAAKVSITGFTATGATDLQTAKTALSGIIGHFELMDNFASIFSCDNKKNTEIIFAMPFIEGEASNDGGRFLYQDAVFLGQAYGRNGKVIEKDTLNLKGTGGVFRDEYTEDFWKTFKEGDSRRDATFMEYYMKNDNGTLSEFGCVMKKRIGTINSNDNRIYISDIPVYRYADALLMMAEIENGLNNPCASYINEVRKRAYGDTFEENKYTEGSYAENELAILQERDKEFVSEGKRWFDVLRMHDASGRSLVFSANANYPGTNPILGTEEAYKMLWPVNIGTLNVNPLLTQTPGYGKK
# What was measured:
# Assay in all cases: glycan array binding signal (z-score within array); higher = stronger binding
# Details in all cases: glycan notation: IUPAC condensed, linker removed
# Fuc(a1-2)Gal(b1-3)GlcNAc = molecular target: Fuc(a1-2)Gal(b1-3)GlcNAc
# Method in brief: (§1)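 Arrays were curated from the Consortium for Functional Glycomics database, 3228 in total, and kept only where the protein sequence was available. Binding is expressed as a within-array Z-score. This score was averaged across arrays of the same protein sequence at different concentrations or buffers and across linkers, and negative values can be read as non-binding.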
# [1] = molecular target: Fuc(a1-2)Gal(b1-4)GlcNAc(b1-2)Man(a1-3)[Fuc(a1-2)Gal(b1-4)GlcNAc(b1-2)Man(a1-6)]Man(b1-4)GlcNAc(b1-4)[Fuc(a1-6)]GlcNAc
# Method in brief: as §1
# [2] = molecular target: Fuc(a1-2)Gal(b1-4)GlcNAc(b1-3)Gal(b1-4)GlcNAc(b1-2)Man(a1-3)[Fuc(a1-2)Gal(b1-4)GlcNAc(b1-3)Gal(b1-4)GlcNAc(b1-2)Man(a1-6)]Man(b1-4)GlcNAc(b1-4)GlcNAc
# Method in brief: as §1
# [3] = molecular target: Fuc(a1-2)Gal(b1-4)GlcNAc(b1-3)[Fuc(a1-3)[Gal(b1-4)]GlcNAc(b1-6)]Gal(b1-4)Glc
# Method in brief: as §1
# [4] = molecular target: Fuc(a1-2)Gal3S(b1-4)GlcNAc
# Method in brief: as §1
# [5] = molecular target: Fuc(a1-2)[Gal(a1-3)]Gal(b1-3)GalNAc(b1-3)Gal(a1-4)Gal(b1-4)Glc
# Method in brief: as §1
# [6] = molecular target: Fuc(a1-2)[Gal(a1-3)]Gal(b1-4)GlcNAc(b1-2)Man(a1-3)[Fuc(a1-2)[Gal(a1-3)]Gal(b1-4)GlcNAc(b1-2)Man(a1-6)]Man(b1-4)GlcNAc(b1-4)GlcNAc
# Method in brief: as §1
# [7] = molecular target: Fuc(a1-2)[Gal(a1-3)]Gal(b1-4)GlcNAc(b1-3)GalNAc
# Method in brief: as §1
# [8] = molecular target: Fuc(a1-2)[Gal(a1-3)]Gal(b1-4)[Fuc(a1-3)]GlcNAc(b1-3)GalNAc
# Method in brief: as §1
# [9] = molecular target: Fuc(a1-2)[GalNAc(a1-3)]Gal(b1-4)GlcNAc(b1-3)[Fuc(a1-2)[GalNAc(a1-3)]Gal(b1-4)GlcNAc(b1-6)]GalNAc
# Method in brief: as §1
# [10] = molecular target: Fuc(a1-2)[GalNAc(a1-3)]Gal(b1-4)GlcNAc(b1-6)GalNAc
# Method in brief: as §1
# [11] = molecular target: Fuc(a1-2)[GalNAc(a1-4)]Gal(b1-4)GlcNAc
# Method in brief: as §1
# [12] = molecular target: Gal(a1-3)Gal(b1-4)GlcNAc(b1-2)Man(a1-3)[Gal(a1-3)Gal(b1-4)GlcNAc(b1-2)Man(a1-6)]Man(b1-4)GlcNAc(b1-4)GlcNAc
# Method in brief: as §1
# [13] = molecular target: Gal(a1-3)Gal(b1-4)[Fuc(a1-3)]GlcNAc(b1-2)Man(a1-3)[Gal(a1-3)Gal(b1-4)[Fuc(a1-3)]GlcNAc(b1-2)Man(a1-6)]Man(b1-4)GlcNAc(b1-4)GlcNAc
# Method in brief: as §1
# [14] = molecular target: Gal(a1-3)[Gal(a1-4)]Gal(b1-4)GlcNAc
# Method in brief: as §1
# Gal(b1-3)GlcNAc = molecular target: Gal(b1-3)GlcNAc
# Method in brief: as §1
# Gal(b1-3)GlcNAc(b1-2)Man = molecular target: Gal(b1-3)GlcNAc(b1-2)Man
# Method in brief: as §1
# [15] = molecular target: Gal(b1-3)GlcNAc(b1-3)Gal(b1-4)GlcNAc(b1-2)Man(a1-3)[Gal(b1-3)GlcNAc(b1-3)Gal(b1-4)GlcNAc(b1-2)Man(a1-6)]Man(b1-4)GlcNAc(b1-4)GlcNAc
# Method in brief: as §1
# [16] = molecular target: Gal(b1-4)GlcNAc(b1-2)[Gal(b1-4)GlcNAc(b1-6)]Man(a1-6)[Gal(b1-4)GlcNAc(b1-2)Man(a1-3)]Man(b1-4)GlcNAc(b1-4)GlcNAc
# Method in brief: as §1
# [17] = molecular target: Gal(b1-4)GlcNAc(b1-3)Gal(b1-4)GlcNAc(b1-3)Gal(b1-4)GlcNAc(b1-3)Gal(b1-4)GlcNAc(b1-3)Gal(b1-4)GlcNAc(b1-2)Man(a1-3)[Gal(b1-4)GlcNAc(b1-3)Gal(b1-4)GlcNAc(b1-3)Gal(b1-4)GlcNAc(b1-3)Gal(b1-4)GlcNAc(b1-3)Gal(b1-4)GlcNAc(b1-2)Man(a1-6)]Man(b1-4)GlcNAc(b1-4)GlcNAc
# Method in brief: as §1
# [18] = molecular target: Gal(b1-4)GlcNAc(b1-6)[Gal(b1-3)]GalNAc
# Method in brief: as §1
# [19] = molecular target: Gal(b1-4)GlcNAc(b1-6)[Gal(b1-4)GlcNAc(b1-3)]GalNAc
# Method in brief: as §1
# Gal(b1-4)GlcNAc6P = molecular target: Gal(b1-4)GlcNAc6P
# Method in brief: as §1
# Gal3S(b1-3)GalNAc = molecular target: Gal3S(b1-3)GalNAc
# Method in brief: as §1
# [20] = molecular target: Gal3S(b1-4)[Fuc(a1-3)]GlcNAc6S
# Method in brief: as §1
# Gal6S(b1-3)GlcNAc6S = molecular target: Gal6S(b1-3)GlcNAc6S
# Method in brief: as §1
binder,measurement,setting,value
B1,glycan array binding signal (z-score),Fuc(a1-2)Gal(b1-3)GlcNAc,-0.251
same,glycan array binding signal (z-score),[1],0.307
same,glycan array binding signal (z-score),[2],0.158
same,glycan array binding signal (z-score),[3],-0.083
same,glycan array binding signal (z-score),[4],-0.223
same,glycan array binding signal (z-score),[5],-0.525
same,glycan array binding signal (z-score),[6],0.549
same,glycan array binding signal (z-score),[7],-0.367
same,glycan array binding signal (z-score),[8],-0.237
same,glycan array binding signal (z-score),[9],-0.334
same,glycan array binding signal (z-score),[10],0.027
same,glycan array binding signal (z-score),[11],-0.319
same,glycan array binding signal (z-score),[12],0.763
same,glycan array binding signal (z-score),[13],6.91
same,glycan array binding signal (z-score),[14],2.4
same,glycan array binding signal (z-score),Gal(b1-3)GlcNAc,-0.312
same,glycan array binding signal (z-score),Gal(b1-3)GlcNAc(b1-2)Man,-0.189
same,glycan array binding signal (z-score),[15],-0.279
same,glycan array binding signal (z-score),[16],4.26
same,glycan array binding signal (z-score),[17],2.53
same,glycan array binding signal (z-score),[18],6.72
same,glycan array binding signal (z-score),[19],0.459
same,glycan array binding signal (z-score),Gal(b1-4)GlcNAc6P,0.719
same,glycan array binding signal (z-score),Gal3S(b1-3)GalNAc,-0.408
same,glycan array binding signal (z-score),[20],-0.018
same,glycan array binding signal (z-score),Gal6S(b1-3)GlcNAc6S,-0.386

# From the supplement of paper PMC8728848
